Compounds without any hit were thinned out: in the full panel of roughly 83,000, 20% have a hit.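 Single-concentration screen, 48 h exposure, 96-well plates. Endpoint: percent growth. Below 10 = active.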 Values without a mark were called inactive. Active and inactive are the calls of the source.
Columns and labels:
Test in all cases: NCI-60 one-dose screen, 48 h (100 = growth as untreated, 0 = no growth, -100 = all killed)
[1] = system: NCI-H23 lung; conditions: 10 µM unless noted
[2] = system: HOP-62 NSCLC; conditions: 10 µM unless noted
[3] = system: NCI-H460 lung; conditions: 10 µM unless noted
[4] = system: HOP-92 NSCLC; conditions: 10 µM unless noted
[5] = system: NCI-H522 lung; conditions: 10 µM
[6] = system: A549/ATCC NSCLC; conditions: 10 µM unless noted
[7] = system: 786-0 renal; conditions: 10 µM unless noted
[8] = system: COLO 205 colon; conditions: 10 µM unless noted
[9] = system: DU-145 prostate; conditions: 10 µM unless noted
[10] = system: K-562 leukemia; conditions: 10 µM unless noted
[11] = system: MALME-3M melanoma; conditions: 10 µM unless noted
[12] = system: MDA-MB-231 breast; conditions: 10 µM unless noted
[13] = system: RXF 393 renal; conditions: 10 µM unless noted
[14] = system: SF-268 CNS; conditions: 10 µM unless noted
[15] = system: SF-295 CNS; conditions: 10 µM unless noted
[16] = system: SF-539 CNS; conditions: 10 µM unless noted
[17] = system: UACC-257 melanoma; conditions: 10 µM unless noted
[18] = system: M14 melanoma; conditions: 10 µM unless noted
[19] = system: NCI-H322M lung; conditions: 10 µM unless noted
[20] = system: NCI-H226 lung; conditions: 10 µM

SMILES	growth [1]	growth [2]	growth [3]	growth [4]	growth [5]	growth [6]	growth [7]	growth [8]	growth [9]	growth [10]	growth [11]	growth [12]	growth [13]	growth [14]	growth [15]	growth [16]	growth [17]	growth [18]	growth [19] [%]	growth [20] [%]
O=C(CCc1nnc2sc(-c3ccccc3)nn12)c1nc2ccccc2[nH]1	79.7%	100%	99.8%	49.1%	91.2%	99.3%	103%	114%	106%	5.84% (active)	93.7%	97.2%	107%	116%	77.1%	78.9%	100%	96.3%	–	–
Cc1cc(NS(=O)(=O)c2ccc(NC(=O)COc3ccc(-c4cc5ccccc5[nH]4)cc3)cc2)no1	22.4%	-11.3% (active)	9.1% (active)	5.04% (active)	20.8%	–	2.3% (active)	-50.5% (active)	18.5%	6.89% (active)	47.6%	18.9%	-24.6% (active)	27.3%	8.98% (active)	6.2% (active)	56.9%	-15.4% (active)	–	–
Cc1ccc(S(=O)(=O)c2ccc3[nH]c(=O)[nH]c(=O)c3c2)cc1	102%	–	114%	–	84.9%	–	96.5%	99.3%	107%	87.2%	119%	101%	114%	104%	116%	101%	91.5%	101%	106	–
O=c1[nH]c(-c2ccccn2)nc2sc3c(c12)CCCCCC3	48.7%	–	15.9%	-2.86% (active)	–	–	46.1%	33%	48.8%	20.4%	61.9%	49.3%	50.7%	40.6%	-6% (active)	61.7%	–	46.1%	46.8	–
COC(=O)C1C2CC3c4[nH]c5cc(OC)ccc5c4CCN3CC2CC(OC2CCCCO2)C1OC (stereo unspecified)	98.9%	–	107%	–	93.6%	95.7%	101%	109%	111%	95.2%	104%	96.8%	104%	101%	102%	97.6%	98.6%	103%	102	–
FC(F)(F)c1ccc2c(c1)n1cnnc1c1nncn21	103%	113%	110%	88.7%	97.1%	–	101%	111%	118%	100%	106%	104%	104%	117%	89.2%	114%	–	114%	–	–
Cc1nc(NN)c([N+](=O)[O-])c(NN)n1	–	110%	103%	102%	108%	100%	104%	118%	109%	93.6%	106%	107%	160%	102%	98.5%	95.2%	99.3%	98.2%	110	106
C=C[C@H]1C[C@@H]2C[C@@H]3[C@H]4C/C=C\C(=O)NCCCC5NC(=O)C(=C(O)/C=C/[C@@H]4CC(=O)[C@H]3[C@@H]2[C@H]1C)C5=O (stereo partly specified)	-8.31% (active)	-82.3% (active)	-69.4% (active)	-85.7% (active)	46.4%	-91% (active)	–	-82.9% (active)	-95.7% (active)	-58.1% (active)	-72% (active)	-75.6% (active)	-85.6% (active)	-88.6% (active)	9.25% (active)	-81.1% (active)	-89.1% (active)	–	–	–
Cc1nn2c(-c3nc4ccc(Cl)cc4[nH]3)c(-c3ccc(F)cc3)nc2s1	98.2%	115%	97.5%	91%	99.9%	80.1%	93.8%	108%	104%	88.6%	128%	116%	96.6%	101%	–	97.1%	92.9%	95.4%	–	–
O=C(CCc1nnc2sc(/C=C\c3ccccc3)nn12)c1nc2ccccc2[nH]1	73.4%	75.8%	96.7%	52.9%	95.1%	97.5%	89.7%	90.7%	98%	2.17% (active)	93.8%	83%	108%	107%	83.8%	65.9%	94.9%	90.7%	–	–
CCOc1ccc(-c2cnnn2-c2nonc2-n2cccc2)cc1	17.3%	31.6%	10.2%	25.4%	-55.9% (active)	17.2%	37.3%	-75.2% (active)	-9.36% (active)	5.54% (active)	52.6%	4.16% (active)	-30.1% (active)	50.7%	8.24% (active)	-19.5% (active)	65%	9.7% (active)	–	–
CN(C)C(=S)SCN1C(=O)c2ccc([N+](=O)[O-])cc2S1(=O)=O	99.7%	–	103%	–	103%	97.7%	103%	75.9%	94.3%	77.8%	92.8%	106%	113%	99.9%	101%	102%	102%	103%	99	–
N#Cc1ccc(C(F)(F)F)nc1N1CCC(C(=O)Nc2ccc(Cl)cc2)CC1	72%	–	34.1%	–	–	53.2%	70.4%	85.9%	86.6%	49.3%	94.2%	95.7%	–	89%	65.5%	100%	–	75.2%	71.1	–
CC(C)(C)[Si](C)(C)OC1[C@@H](COC(=O)NC(=O)CCl)O[C@@H](n2cnc3c(N)ncnc32)[C@H]1O[Si](C)(C)C(C)(C)C (stereo partly specified)	-45% (active)	–	64.6%	12.7%	–	62.6%	4.11% (active)	27.5%	46.2%	-37.6% (active)	-57% (active)	35.7%	64%	-19.6% (active)	45.7%	89.8%	–	18.4%	113	–
COc1ccc2nc(-n3nc(C)cc3C)c(-n3nc(C)cc3C)nc2c1	97.1%	105%	108%	115%	100%	–	105%	113%	128%	114%	108%	103%	104%	119%	98.7%	107%	119%	102%	–	–
Cc1c(NCC(=O)Nc2nc3ccccc3[nH]2)c(=O)n(-c2ccccc2)n1C	94.9%	–	99.6%	–	100%	97%	104%	110%	112%	101%	98.4%	99.3%	102%	103%	109%	97.7%	94.4%	105%	105	–
C[C@@H](Oc1cc(-c2cnn(C3CC4(CNC4)C3)c2)cnc1N)c1c(Cl)ccc(F)c1Cl	–	49.9%	15.9%	0.0528% (active)	69.1%	19.6%	53%	5.17% (active)	46.6%	5.12% (active)	48.5%	37.9%	21.7%	39.6%	24.5%	28.9%	8.56% (active)	30.2%	72.1	65.9
O=C(COc1cccc(/C=C2\COc3ccccc3C2=O)c1)c1ccccc1	–	98%	104%	91.5%	-41.9% (active)	89.2%	88.8%	102%	101%	17.1%	90%	83.8%	69.5%	88.7%	115%	90.4%	72.9%	60.9%	95.3	68.7

From PubChem BioAssay (NCI)
